Data as given in PubChem BioAssay AID624114 (Johns Hopkins Ion Channel Center, 2012).
The whole screen tested about 4,000 compounds, of which about 15 (0.4%) were called active.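 Rule for the calls: active = calcium fluorescence ratio, averaged over duplicates, at least 3 SD of the buffer-well ratio, meaning a nonspecific response in receptor-free cells; inactive = the rest.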 A selection follows.

Test: nonspecific Ca2+ flux in HEK293 lacking MrgX1 – cell-based, Fluo-4 calcium flux, duplicate, counter-screen for MrgX1 allosteric activator project, primary screen (AID 624114)
Details: parental HEK293 calcium flux, Fluo-4 fluorescence ratio; at 10 µM

For `O=C(Nc1ccccc1N1CCOCC1)c1csc2c1CCCC2`, which outcome is on record?
The outcome was “inactive”.

For `Brc1ccccc1C1Nc2cccc3cccc(c23)N1`, which outcome is on record?
The outcome was “inactive”.

For `Cc1ccc(NC2(C#N)C(=O)Nc3ccccc32)cc1` (stereo unspecified), which outcome is on record?
The outcome was “inactive”.

With `Cc1nccn1CCC1CCCCN1C(=O)CCc1nnc(-c2ccsc2)o1` (stereo unspecified) as the compound, how does the outcome read?
The outcome was “inactive”.

Which outcome does the source give for `OCc1ccc(OCCCOc2cccc3cccnc23)cc1` here?
Its outcome is “inactive”.

Which outcome does the source give for `COc1ccc(NC(=O)c2cc(-c3ccc(C)o3)nc3ccccc23)cc1` here?
The outcome was “inactive”.

Which outcome does the source give for `CN1/C(=C\C=C2\N=C(c3ccc(F)cc3)OC2=O)C(C)(C)c2ccccc21` here?
The outcome was “inactive”.

For `COc1cc(C)c(C)cc1S(=O)(=O)N1CCCc2ccccc21`, which outcome is on record?
The outcome was “inactive”.

Which outcome does the source give for `Cc1ccc(CS(=O)(=O)c2ncc(Cl)c(C(=O)Nc3nnc(C)s3)n2)cc1` here?
The outcome was “inactive”.

Which outcome does the source give for `O=C(Nc1nnc(-c2ccccc2)o1)c1cc(-c2cccs2)nc2ccccc12` here?
Its outcome is “inactive”.

With `COC(=O)Cn1c(O)c(N=NC(=O)OC)c2ccccc21` as the compound, how does the outcome read?
Its outcome is “inactive”.

With `CN(c1cccc(NC(=O)Nc2ccc(Cl)cc2)c1)S(C)(=O)=O` as the compound, how does the outcome read?
The outcome was “inactive”.

Which outcome does the source give for `CCc1cc(=O)oc2cc(C)cc(OCC(=O)N3CCC[C@@H]3C(=O)O)c12` here?
The outcome was “inactive”.

With `CCOC(=O)c1c(C)[nH]c(=S)c(C#N)c1-c1ccccc1` as the compound, how does the outcome read?
The outcome was “inactive”.

With `CCOc1ccccc1C1CC(c2ccc(Cl)cc2)Nc2nc(N)nn21` (stereo unspecified) as the compound, how does the outcome read?
The outcome was “inactive”.

With `Cc1c(C(=O)N2CCCc3ccccc32)sc2nc(-c3ccccc3)cn12` as the compound, how does the outcome read?
Its outcome is “inactive”.

With `O=C(Cc1nc2ccccc2[nH]c1=O)c1ccc(Cl)cc1` as the compound, how does the outcome read?
Its outcome is “inactive”.

For `COc1cc(C2/C(=C(\O)c3ccc4c(c3)CC(C)O4)C(=O)C(=O)N2Cc2ccco2)ccc1O` (stereo unspecified), which outcome is on record?
The outcome was “inactive”.

Which outcome does the source give for `CCc1nnc(NC(=O)CSc2nc3c(c(=O)n2-c2ccccc2OC)SCC3)s1` here?
Its outcome is “inactive”.

Which outcome does the source give for `N=C(N)SCc1cccc2ccccc12` here?
The outcome was “inactive”.

With `CCCCC(=O)NNC(=S)NC(=O)C(c1ccccc1)c1ccccc1` as the compound, how does the outcome read?
Its outcome is “inactive”.

With `Cc1occc1C(=O)Nc1nnc(-c2ccncc2)s1` as the compound, how does the outcome read?
Its outcome is “inactive”.

Which outcome does the source give for `Cc1ccc2nc(-c3ccc(NC(=O)c4cccnc4)cc3)oc2c1` here?
The outcome was “inactive”.

For `COCCNC(=O)C1CCN(S(=O)(=O)c2ccc3c(c2)OCCO3)CC1`, which outcome is on record?
The outcome was “inactive”.

For `CCN(CC)c1ccc(C2C3CCCCC3(O)CCN2CC(=O)Nc2ccccc2)cc1` (stereo unspecified), which outcome is on record?
The outcome was “inactive”.

With `COC(=O)c1c(NC(=O)CN(c2ccc(C)c(C)c2)S(C)(=O)=O)sc2c1CCCC2` as the compound, how does the outcome read?
Its outcome is “inactive”.

For `CC(C)(C)Nc1c(-c2cccs2)nc2ccccn12`, which outcome is on record?
The outcome was “inactive”.

Which outcome does the source give for `Cc1onc(-c2ccccc2)c1C(=O)NNC(=S)NC(=O)c1ccc(F)cc1` here?
The outcome was “inactive”.

Which outcome does the source give for `COc1cccc(CCNC(=O)COc2cccc3c2OC(C)(C)C3)c1` here?
Its outcome is “inactive”.

Which outcome does the source give for `COc1ccc(-n2c(SCC(=O)NCc3ccco3)nnc2-c2c[nH]c3ccccc23)cc1` here?
Its outcome is “inactive”.

With `CCS(=O)(=O)c1ccc2c(c1)N(S(=O)(=O)c1ccccc1)CC(C(=O)O)O2` (stereo unspecified) as the compound, how does the outcome read?
Its outcome is “inactive”.

For `Cc1nn(C(=O)c2ccoc2C)c(N)c1-c1ccccc1`, which outcome is on record?
The outcome was “inactive”.

Which outcome does the source give for `O=C(COC(=O)C1CCN(S(=O)(=O)c2ccc3c(c2)OCCO3)CC1)Nc1ccccc1OC(F)F` here?
The outcome was “inactive”.

With `CC(=O)N(C)c1ccc(NC(=O)C(F)(F)F)cc1` as the compound, how does the outcome read?
The outcome was “inactive”.

With `O=C(CC(O)(C(F)(F)F)C(F)(F)F)Nc1ccc(Cl)c(Cl)c1` as the compound, how does the outcome read?
Its outcome is “inactive”.

With `O=C(CCN1CCc2ccccc2C(O)(c2ccccc2)C1)c1ccc2c(c1)OCCO2` (stereo unspecified) as the compound, how does the outcome read?
Its outcome is “inactive”.

Which outcome does the source give for `COc1ccc(C2SCCN2S(=O)(=O)c2ccccc2)cc1OC` (stereo unspecified) here?
Its outcome is “inactive”.

For `CCc1cc2c(SCC(=O)Nc3ncc(Cl)c(C)c3Cl)ncnc2s1`, which outcome is on record?
Its outcome is “inactive”.

Which outcome does the source give for `CCOC(=O)c1c(NC(=O)CNC2CCCc3ccccc32)sc(C(N)=O)c1C` (stereo unspecified) here?
Its outcome is “inactive”.

Which outcome does the source give for `O=S(=O)(c1ccc2ccccc2c1)N1CCN(S(=O)(=O)N2CCOCC2)CC1` here?
Its outcome is “inactive”.

Which outcome does the source give for `Cc1cc(=O)oc2cc(NC(=O)C3CC(=O)N(Cc4ccccc4)C3)ccc12` (stereo unspecified) here?
The outcome was “inactive”.

Which outcome does the source give for `CCN(C(=O)CSc1nnc2ccccn12)C1CCS(=O)(=O)C1` (stereo unspecified) here?
The outcome was “inactive”.

Which outcome does the source give for `CC(=O)N(C1=C(Cl)C(=O)c2ccccc2C1=O)c1ccc(C(=O)O)cc1` here?
Its outcome is “inactive”.

With `COc1ccc(C(=O)CSc2n[nH]c(N)n2)cc1` as the compound, how does the outcome read?
Its outcome is “inactive”.

Which outcome does the source give for `O=C(Nc1ccccc1)c1nnsc1S(=O)(=O)c1ccc(Cl)cc1` here?
The outcome was “inactive”.

With `Cc1ccc2cc(/C=N/Nc3ccc(C(=O)O)cc3)c(Cl)nc2c1` as the compound, how does the outcome read?
The outcome was “inactive”.

For `c1ccc(-c2[nH]ncc2-c2nc3ccccc3[nH]2)cc1`, which outcome is on record?
Its outcome is “inactive”.

Which outcome does the source give for `COc1ccccc1Oc1nc(-c2cccnc2)nc2ccccc12` here?
The outcome was “inactive”.

For `O=c1c2cc(Br)ccc2nc(-c2cccc(Cl)c2)n1O`, which outcome is on record?
The outcome was “inactive”.

Which outcome does the source give for `COc1ccc([N+](=O)[O-])cc1NC(=O)COC(=O)/C=C/c1ccco1` here?
The outcome was “inactive”.

For `C=CCSc1nc(Cc2ccc(Cl)cc2)nc2ccccc12`, which outcome is on record?
The outcome was “inactive”.

With `NC(=O)c1c(Nc2nc3c(F)cccc3s2)sc2c1CCCC2` as the compound, how does the outcome read?
Its outcome is “inactive”.

With `CCN(CC)CC(=O)Nc1nn(-c2ccccc2)nc1C(N)=O` as the compound, how does the outcome read?
Its outcome is “inactive”.

With `Cc1ccc(C(=O)COC(=O)CCN2C(=O)C3C4CC(C(Br)C4Br)C3C2=O)cc1` (stereo unspecified) as the compound, how does the outcome read?
The outcome was “inactive”.

Which outcome does the source give for `Cc1ccc(-n2cnc3ncnc(-c4ccccc4)c32)cc1` here?
The outcome was “inactive”.

For `CCOC(=O)Nc1ccc2c(c1)N(C(=O)CCN1CCN(CCO)CC1)c1ccccc1CC2`, which outcome is on record?
Its outcome is “inactive”.
